# High-throughput results (PubChem BioAssay)
# The list is not random: actives were taken first. Their share in the collection is about 0.78%.
# CCT chaperon mod = High-Throughput Screening for Modulators of Cytosolic Chaperonin Activity | purified chaperonin ATPase assay, HTRF ADP detection, 30 min | activity change, % (concentration not given with the values), hits read low | 360,000 tested, 0.3% active; in the data active = activity change below about -30%; note: % is set by controls: 0 for no effect and ±100 for the full control effect
#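 We incubate TRiC, 40 or 20 nM final, with library compounds at 76 uM and 10 uM ATP for 30 min at 37 °C. ADP formed is detected with Transcreener HTRF reagents after 30 min at room temperature.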
# GLS inhibitor = qHTS for Inhibitors of Glutaminase (GLS) | 410,000 tested, 0.21% active | GLS enzymatic activity, qHTS titration | Glutaminase kidney isoform, mitochondrial (Homo sapiens), O94925 | Potency, µM (titrated, usually from 45.5 µM), for the others: at the top dose activity change, negative = inhibition, most hits filed as inhibitors | AID 624170, 2012; note: potency is the fitted concentration of half-maximal effect; % is set by controls: 0 for no effect and ±100 for the full control effect
#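 hKGA; 45 mM KH2PO4 pH 8.2 + 0.02% Tween-20; cpd via pin tool; 1 mM Gln soln; GluOx/HRP/Amplex Red; RT 30 min; fluor. t0 & final.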
# PINK1 modulator = A Quantitative High throughput Screen to Identify Chemical Modulators of PINK1 Expression; PINK1 immunofluorescence, high-content cytometry, 24 h; Potency, µM (doses to about 76.6 µM), for the others: top-dose activation (PINK1 increase), usual class: activators; 410,000 tested, 0.2% active; AID 624263, 2012; active = well fitted activation curve with a large enough effect; inconclusive = small, poorly fitted or top-dose-only effect; cell line not stated here; note: potency is the fitted concentration of half-maximal effect; % of control where 0% means no effect; nearly all actives have a fitted effect of over 65% in size
#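 Stable cell line treated 24 h with compounds at 5 concentrations (CCCP controls), then fixed and immunostained for PINK1 plus nuclear and cell stains; PINK1 immunofluorescence quantified by laser-scanning microplate cytometry.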
# PGK inhibitor = qHTS Assay to Find Inhibitors of Phosphoglycerate Kinase. Phosphoglycerate kinase, glycosomal (Trypanosoma brucei brucei), P07378. PGK/GAPDH coupled, Kinase-Glo luminescence, 60 min. Potency, µM (titrated, usually from 57.5 µM), for inactives: at the highest dose activity change, negative = inhibition, actives largely listed as inhibitors. 380,000 tested, 0.043% active. AID 602233, 2012; note: potency is the fitted concentration of half-maximal effect; % is set by controls: 0 for no effect and ±100 for the full control effect; nearly all actives have a fitted effect of over 60% in size
#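 Recombinant glycosomal PGK reaction used 1,3-bisphosphoglycerate generated in-well by GAPDH (100nM final) in 100mM TEA pH 7.6, 5mM MgCl2, 0.01% Tween-20. After 60 minutes at room temperature, ATP was read by Kinase-Glo Plus luminescence end-point.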
# PI4K2A inh = qHTS for small molecular inhibitors of PI4K2A. purified PI4K2A, ADP-Glo luminescence, 1 h; hits give low values. Phosphatidylinositol 4-kinase type 2-alpha (Homo sapiens), Q9BTU6. AID 1346378, 2018. activity change, negative = inhibition, % at 76.9 µM. 420,000 tested, 0.13% active; in the data active = activity change below about -50%; inconclusive = mostly about -30% to -49%;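 note: -100% = wells without enzyme as full effect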
# Target sequence (Q9BTU6 whole entry, looked up): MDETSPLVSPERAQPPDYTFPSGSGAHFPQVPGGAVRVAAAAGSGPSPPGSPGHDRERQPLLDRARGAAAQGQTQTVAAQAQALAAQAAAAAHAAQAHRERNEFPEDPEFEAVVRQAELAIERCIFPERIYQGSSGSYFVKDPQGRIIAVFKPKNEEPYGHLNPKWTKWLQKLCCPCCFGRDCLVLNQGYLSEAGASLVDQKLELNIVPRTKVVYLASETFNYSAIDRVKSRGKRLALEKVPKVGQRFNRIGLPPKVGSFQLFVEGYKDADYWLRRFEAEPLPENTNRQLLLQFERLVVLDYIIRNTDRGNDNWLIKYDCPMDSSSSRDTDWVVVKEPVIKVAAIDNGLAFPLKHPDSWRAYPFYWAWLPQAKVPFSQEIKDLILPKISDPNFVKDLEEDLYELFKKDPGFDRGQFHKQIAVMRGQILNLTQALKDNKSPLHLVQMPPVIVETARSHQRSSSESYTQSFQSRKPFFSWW
#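 Compounds are screened against recombinant PI4K2A using PI as substrate and ATP, the latter dispensed at 300 microM. Reactions run one hour at ambient temperature before ADP-Glo detection; full inhibition defined by wells lacking enzyme.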
# GLS hit conf = qHTS for Inhibitors of Glutaminase (GLS): Hit Confirmation; shares compounds with GLS inhibitor; biochemical glutaminase enzyme inhibition assay; Potency, µM (series often up to 46.1 µM), for inactives: top-dose activity change, negative = inhibition, usual class: inhibitors; 35 tested, under 10 active; calls by dose curve
# HRP GOx counter = qHTS for Inhibitors of Glutaminase (GLS): Hit Confirmation in HRP Counterscreen; shares compounds with GLS inhibitor; HRP/glutamate oxidase coupled Amplex Red fluorescence counterscreen; activity change, negative = inhibition, % at 46.1 µM; 35 tested, under 10 active; AID 624262, 2012
# HEK293 tox = qHTS for Inhibitors of Glutaminase (GLS): Hit Confirmation using Cytotoxicity; activity change, negative = cytotoxicity, % at 46.1 µM; AID 624264, 2012; HEK-293 viability, CellTiter-Glo luminescence, 24 h; shares compounds with GLS inhibitor; 35 tested, under 10 active
# * = called active by the depositor; i = inactive; ? = inconclusive; . = no result given; ! = repeats disagree. Unless noted, calls come from the whole dose curve; as a rule, active = well fitted curve in the direction sought with a large enough effect; inconclusive = small, poorly fitted or top-dose-only effect, or another doubt; inactive = no such curve, though single readings can be large; an effect the other way counts as inactive or inconclusive.
SMILES,CCT chaperon mod,GLS inhibitor,PINK1 modulator,PGK inhibitor,PI4K2A inh,GLS hit conf,HRP GOx counter,HEK293 tox
CCC1CN(CC(=O)NC(C)CO)Cc2cc(OC)ccc2O1 (centres undefined),.,.,-1.1%,.,.,.,.,.
CCCCNC(=O)CC1N=C2c3ccccc3N=C(SCC(=O)Nc3ccc(OC)cc3)N2C1=O (centres undefined),-2.2,?,2.8%,-10.1%,3.9,.,.,.
COc1ccccc1NS(=O)(=O)c1cc(NC(=O)c2cc[n+]([O-])cc2)ccc1N1CCCC1,0.7,11.2µM*,-0.6%,i,3.9,5.1%,-3.7,5.7
c1ccc2c(c1)CCc1ccccc1N2,.,.,.,.,0.1,.,.,.
COc1ccccc1C1CN(Cc2ccc(Sc3nncn3C)o2)Cc2ccccc2O1 (centres undefined),.,.,0.5%,.,.,.,.,.
COc1ccccc1CN1C(=O)c2ccncc2C1=O,-0.6,-4.8%,?,-0.3%,-0.5,.,.,.
CCCCCCCC[n+]1cccc2c3ccccc3ccc21,-0.9,-1.9%,25.1µM*,0.2%,-2.2,.,.,.
O=C(O)/C=C/c1ccc(S(=O)(=O)Nc2ccc3[nH]c(=O)[nH]c3c2)cc1,-5.7,?,2.2%,7.0%,-5.1,0.5%,-18.3,0.6
COC(=O)[C@@H]1CCCN1Cc1ccc2c(c1)CN(Cc1coc3ccccc3c1=O)CCO2,.,.,-0.9%,.,.,.,.,.
COc1ccccc1NS(=O)(=O)c1ccc(O)c(NC(=S)NCC2CCCO2)c1 (centres undefined),-1.1,?,5.7%,-4.1%,46.7,12.0%,4.8,2.9
COc1ccc(NS(=O)(=O)c2cc(N)ccc2N2CCCC2)cc1,0.4,?,11.2%,-2.4%,0.0,-3.7%,?,-12.3
Cc1[nH][nH]c(=O)c1C(c1ccc(-c2ccc(F)cc2)o1)c1c(C)[nH][nH]c1=O,-2.8,15.2%,3.1%,2.4%,?,.,.,.
CCCCCc1c(-c2ccccc2OC)ncn1CCc1ccccc1OC,-0.6,-9.2%,?,.,3.8,.,.,.
COc1ccc(NS(=O)(=O)c2ccc3c(c2)[C@H]2C=CC[C@H]2[C@@H](c2ccc(C(=O)O)cc2)N3)cc1,0.2,10µM*,-0.2%,28.2µM*!,-9.8,3.26µM*,3.7,1.6
COc1ccc(Cl)cc1C(=O)OCC(=O)NC(=O)c1cccn1C,-0.6,5.7%,-1.1%,-4.3%,3.3,.,.,.
O=C(O)c1ccc(S(=O)(=O)Nc2ccc(O)c(Sc3nc4ccccc4s3)c2)cc1,0.6,?,1.0%,4.7%,-8.6,?,?,2.4
NNC(=O)c1cc2ccccc2cc1NS(=O)(=O)c1ccccc1,0.0,?,-0.3%,3.2%,-3.2,-9.6%,-22.6,-9.5
OC1(c2cccnc2)CCN(Cc2ccc3c(c2)CN(Cc2ccc(F)c(F)c2)CCO3)CC1,.,.,-1.3%,.,.,.,.,.
Cc1ccc(C)c(S(=O)(=O)Nc2ccc3oc(C)c(C(=O)O)c3c2)c1,-1.6,12.6µM*,1.6%,?,0.1,?,6.9,-7.2
